Source: PubChem
This is a sample that favours compounds with a hit; in the whole collection about 2.5% have one here.
POLK inh: DNA polymerase kappa (human) inhibition; Q9UBT6; purified Pol kappa, fluorescent DNA synthesis assay, 10 min; Potency, µM (titrated, usually from 107 µM), inactives show at the top dose activity, negative = inhibition, actives largely listed as inhibitors; 400,000 tested, 0.53% active; also: % is scaled to controls: 0 for no effect and ±100 for the full control effect
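Kinetic fluorescence screen: compound preincubated 15 min RT with 10 nM enzyme; 50 nM substrate (final) initiates; reads at 0/10 min.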
POLH inh: inhibitors of human DNA polymerase eta. recombinant Pol eta, fluorescent DNA replication assay. Potency, µM (top dose mostly 114 µM), inactives show at the highest dose activity change, negative = inhibition, usual class: inhibitors. 390,000 tested, 1.2% active. AID 588591; also: % is scaled to controls: 0 for no effect and ±100 for the full control effect
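Pol eta at 10 nM preincubated with compounds 15 min at room temperature; reaction started with fluorescent substrate (50 nM final) and read kinetically at 0 and 10 min.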
Pol beta inh: DNA polymerase beta (human) inhibition; P06746; Pol beta primer extension/strand displacement, fluorescence kinetic; Potency, µM (series often up to 114 µM), for the others: at the top dose activity change, negative = inhibition, most hits filed as inhibitors; 340,000 tested, 1.3% active; AID 485314; also: % is scaled to controls: 0 for no effect and ±100 for the full control effect
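Human Pol beta at 10 nM; strand-displacement substrate 50 nM final. Compound exposure 15 min at room temperature before start, reaction 10 min at room temperature.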
APE1 inh-1: APE1 (human) endonuclease inhibition | 350,000 tested, 0.35% active | recombinant APE1, TAMRA/BHQ-2 abasic DNA cleavage fluorescence | AID 2517 | P27695 | Potency, µM (series often up to 65.8 µM), for inactives: at the highest dose activity change, negative = inhibition, hits mostly inhibitors;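 also: plate controls were vehicle for no effect and reference inhibitor for full effect; nearly all actives have a fitted effect of over 55% in size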
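Measures dequenching upon AP-site incision of a 5'-TAMRA/3'-BHQ-2 THF-containing duplex, 50 nM; human APE1 0.75 nM after 15 min room-temperature exposure to compound; kinetic three-point read at one-minute spacing.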
L3MBTL1 inh: inhibitors of human L3MBTL1; Q9Y468; AlphaScreen L3MBTL1–H3K9me1 peptide binding; Potency, µM (series often up to 57.1 µM), without a hit: at the highest dose activity, negative = inhibition, most hits filed as inhibitors; 230,000 tested, 0.66% active; AID 485360; also: % is scaled to controls: 0 for no effect and ±100 for the full control effect; nearly all actives have a fitted effect of over 60% in size
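AlphaScreen assay: L3MBTL1 (50 nM final) was preincubated 30 min at room temperature with biotinylated H3(1-15)K9me1 peptide (75 nM final), then 30 min with library compounds; streptavidin donor and nickel chelate acceptor beads (10 ug/mL final) added, 30 min dark.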
POLI inh: DNA polymerase iota (human) inhibition; Q9UNA4; Pol iota fluorescent replication assay, 10 min; Potency, µM (titrated, usually from 115 µM), for inactives: top-dose activity, negative = inhibition, most hits filed as inhibitors; 390,000 tested, 1% active; AID 588590
Target sequence (Q9UNA4 whole entry, looked up): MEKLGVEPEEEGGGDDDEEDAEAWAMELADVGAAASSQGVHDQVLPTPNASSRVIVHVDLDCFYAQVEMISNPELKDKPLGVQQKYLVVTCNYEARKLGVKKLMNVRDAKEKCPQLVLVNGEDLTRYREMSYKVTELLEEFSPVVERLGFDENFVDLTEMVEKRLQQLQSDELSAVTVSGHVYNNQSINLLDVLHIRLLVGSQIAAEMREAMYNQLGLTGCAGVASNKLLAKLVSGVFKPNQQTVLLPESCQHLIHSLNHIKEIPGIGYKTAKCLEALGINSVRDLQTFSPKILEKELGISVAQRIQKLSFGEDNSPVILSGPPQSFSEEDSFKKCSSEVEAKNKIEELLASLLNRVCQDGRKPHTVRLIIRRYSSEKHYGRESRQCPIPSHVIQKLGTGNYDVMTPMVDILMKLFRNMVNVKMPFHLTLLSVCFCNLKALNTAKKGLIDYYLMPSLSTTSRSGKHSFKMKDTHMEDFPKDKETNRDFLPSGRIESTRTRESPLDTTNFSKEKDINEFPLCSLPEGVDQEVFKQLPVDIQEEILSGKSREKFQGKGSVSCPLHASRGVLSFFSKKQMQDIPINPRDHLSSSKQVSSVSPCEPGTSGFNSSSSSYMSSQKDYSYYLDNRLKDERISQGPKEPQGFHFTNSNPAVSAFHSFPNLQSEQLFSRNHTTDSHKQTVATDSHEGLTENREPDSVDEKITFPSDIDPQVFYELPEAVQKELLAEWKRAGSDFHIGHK
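Pol iota at 10 nM preincubated 15 min with compounds at room temperature; reaction started with fluorescent substrate, 50 nM final. Fluorescence read kinetically at 0 and 10 min; buffer-only wells as negative control.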
APE1 dye cs: displaces fluorescent dye from DNA, flagging APE1 artifacts; AID 2564; shares compounds with APE1 inh-1; DNA fluorescent dye displacement counterscreen, fluorescence; 480 tested, 7% active; Potency, µM (highest dose often 28.5 µM), for the others: at the highest dose activity change, negative = inhibition, actives largely listed as inhibitors;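 also: loss of thiazole orange fluorescence as the dye is displaced from duplex DNA; 0% = ThO with dsDNA and no compound and -100% = ThO without dsDNA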
EndoIV counter: counter-screen for APE1 inhibitors: inhibitors of E. coli endonuclease IV; shares compounds with APE1 inh-1; E. coli Endo IV, fluorogenic AP-site DNA cleavage; Potency, µM (titrated, usually from 27.1 µM), for inactives: at the highest dose activity change, negative = inhibition, hits mostly inhibitors; 560 tested, 4% active;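 also: plate controls were uninhibited enzyme wells for no effect and no enzyme buffer wells for full effect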
APE1 inh-2: confirmation of inhibitors of human APE1 endonuclease. Potency, µM (highest dose often 57.1 µM), inactives show top-dose activity change, negative = inhibition, usual class: inhibitors. purified APE1, fluorogenic abasic-site DNA cleavage. shares compounds with APE1 inh-1. 750 tested, 44% active; also: % is scaled to controls: 0 for no effect and ±100 for the full control effect; nearly all actives have a fitted effect of over 30% in size
APE1 FP inh: compounds that displace a DNA probe from human APE1 | shares compounds with APE1 inh-1 | 480 tested, 7% active | APE1 binding to TAMRA-labelled double-stranded DNA, fluorescence polarization displacement | AID 2573 | Potency, µM (series often up to 28.5 µM), inactives show top-dose activity, negative = inhibition, actives largely listed as inhibitors; also: % is scaled to controls: 0 for no effect and ±100 for the full control effect
* = called active by the depositor; ? = inconclusive; · = no result shown; [ ] = remark or other dose. Calls follow the shape of the dose curve; as a rule, active = well fitted curve in the direction sought with a large enough effect; inconclusive = small, poorly fitted or top-dose-only effect, or another doubt; inactive = no such curve, though single readings can be large; an effect the other way counts as inactive or inconclusive. Potency is read from the fitted curve at half-maximal effect.

SMILES	POLK inh	POLH inh	Pol beta inh	APE1 inh-1	L3MBTL1 inh	POLI inh	APE1 dye cs	EndoIV counter	APE1 inh-2	APE1 FP inh
c1cc(-c2cnn3cc(-c4ccc(OCCN5CCCCC5)cc4)cnc23)ccn1	-11%[12 µM]	·	·	-1%	·	·	·	·	·	·
Cc1cccc(C)c1NC(=O)COC(=O)C1CC1	-18%	-25%	·	20%	-8%	24%	·	·	·	·
Cc1ccc(S(=O)(=O)Nc2ccc(Br)cc2C(NCC(=O)O)c2ccccc2)cc1 (stereo not drawn)	-20%	-5%	-15%	7%	10%	-1%	·	·	·	·
O=C(O[C@@H]1OC2COC(=O)c3cc(O)c(O)c(O)c3-c3c(cc(O)c(O)c3O)C(=O)O[C@@H]([C@H]1O)[C@@H]2O)c1cc(O)c(O)c(O)c1	-99%	-99%	0.16µM*	0.071µM*	0.1µM*	?	-7%	111%	0.05µM*	?
COc1ccc(NC(=O)c2cc3c(-c4ccc(OC)c(OC)c4)nn(C)c3s2)cc1OC	?	?	28µM*	?	·	?	9%	11µM*	13µM*	-4%
Cc1ccc2ncnc(Nc3cccc([N+](=O)[O-])c3)c2c1	-23%	-22%	3%	10%	·	?	·	·	·	·
O=C(O)C1CCN(S(=O)(=O)c2ccc3[nH]ccc3c2)CC1	·	7%	·	·	·	·	·	·	·	·
O=c1c(O)c(-c2ccc(O)cc2O)oc2cc(O)cc(O)c12	4.2µM*	7.9µM*	4.5µM*	14µM*	?	4µM*	·	5%[57.1 µM]	-24%	·
C=C1c2cccc(O)c2C(O)=C2C(=O)[C@@]3(O)C(O)=C(C(N)=O)C(=O)[C@@H](N(C)C)[C@@H]3[C@@H](O)[C@H]12	1.8µM*	·	·	·	·	·	-11%	24%	-5%[24.4 µM]	?
Nc1cc(F)ccc1N1CCCCCC1	-4%	-15%	22%	10%	5%	56%	·	·	·	·
COC(=O)c1ccc(=O)c2nc3/c(=C/O)c(O)cc(=O)c3[nH]c12	14µM*	28µM*	?	?	·	?	?	?	?	-28%
Cc1cccc(OC(=O)Cn2c(C(F)(F)F)nc3ccccc32)c1	-6%	-7%	5%	35µM*	3%	4%	-6%	3%	?	-90%
Cc1c(N)cc(N)cc1C(=O)O	89µM*	8%	30%	20µM*	·	45µM*	1%	4%	-7%[24.4 µM]	-5%
O=C(CC(=O)c1cccs1)c1ccncc1	8%	-5%	·	·	·	9%	·	·	·	·
Nc1nc(O)c(N=Nc2ccc(S(N)(=O)=O)cc2)c(=O)[nH]1	-6%	-18%	0%	14%	·	151%	·	·	·	·
